Of roughly 7,900 targets only a part is listed; those with a hit were picked by preference. About 0.6% of all pairs of compound and target were hits.
What was measured:
Test in all cases: log2 fold change, soluble protein after heating vs DMSO (PISA); higher = thermal stabilisation; K562 cells, 10 uM, 30 min; active = over 0.2 and 3.5 SD of the protein, either way, in both replicates (recomputed)
[1] = compound: COC1=CC=C(C=C1)CN2C=CC3=C2C=C(C=C3)C(=O)NO
Procedure, shortened: (§1)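 K562 cells (2×10^6 cells/mL) were treated with 10 μM compound for 30 min, and aliquots were heated for 3 min over 48°C-58°C. Pooled aliquots were extracted in PBS with 0.5% NP-40 at 4°C, and the supernatant after 21,000xg for 90 min was measured by TMTpro 16plex LC-MS/MS with channel sums equalised. Reported thermal stability, relative to control samples and from duplicates, is a log2 fold change.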

[2] = compound: CON(C)C(=O)N1N=C(c2cc(F)ccc2F)S[C@@]1(CCCN)c1ccccc1 [filanesib]
Procedure, shortened: as §1

[3] = compound: CO[C@H]1C[C@@H]2CC[C@@H](C)[C@@](O)(O2)C(=O)C(=O)N2CCCC[C@H]2C(=O)O[C@H]([C@H](C)C[C@@H]2CC[C@H](n3cnnn3)[C@H](OC)C2)CC(=O)[C@H](C)/C=C(\C)[C@@H](O)[C@@H](OC)C(=O)[C@H](C)C[C@H](C)/C=C/C=C/C=C/1C [zotarolimus]
Procedure, shortened: as §1

[4] = compound: COc1cc(C(=O)O)ccc1NC(=O)[C@@H]1N[C@@H](CC(C)(C)C)[C@](C#N)(c2ccc(Cl)cc2F)[C@H]1c1cccc(Cl)c1F [idasanutlin]
Procedure, shortened: as §1

[5] = compound: COc1cc(Nc2ncc3c(n2)-c2ccc(Cl)cc2C(c2c(F)cccc2OC)=NC3)ccc1C(=O)O [alisertib]
Procedure, shortened: as §1

[6] = compound: COc1cc2nc(-c3cc(F)ccc3O)nc(N[C@@H]3CNC[C@H]3C(C)(C)O)c2cc1OC
Procedure, shortened: as §1

[7] = compound: COc1cc2ncnc(Nc3ccc(F)c(Cl)c3)c2cc1OCCCN1CCOCC1 [gefitinib]
Procedure, shortened: as §1

[8] = compound: COc1cccc2cc(-c3nc([C@H]4CC[C@H](C(=O)O)CC4)n4ncnc(N)c34)[nH]c12
Procedure, shortened: as §1

[9] = compound: CS(=O)(=O)CCNCc1ccc(-c2ccc3ncnc(Nc4ccc(OCc5cccc(F)c5)c(Cl)c4)c3c2)o1 [lapatinib]
Procedure, shortened: as §1

[10] = compound: CS(=O)(=O)N1CCN(Cc2cc3nc(-c4cccc5[nH]ncc45)nc(N4CCOCC4)c3s2)CC1 [pictilisib]
Procedure, shortened: as §1

[11] = compound: CS(=O)(=O)c1ccc(-c2cnc(N)c(C(=O)Nc3ccccc3)n2)cc1
Procedure, shortened: as §1

[12] = compound: C[C@@H](Oc1cc(-c2cnn(C3CCNCC3)c2)cnc1N)c1c(Cl)ccc(F)c1Cl [crizotinib]
Procedure, shortened: as §1

[13] = compound: C[C@@H]1COCCN1C2=NC(=NC(=C2)C3(CC3)S(=O)(=O)C)C4=C5C=CNC5=CC=C4
Procedure, shortened: as §1

[14] = compound: C[C@H](C1=CC=C(C=C1)C(=O)NC2=C3C=CNC3=NC=C2)N
Procedure, shortened: as §1

[15] = compound: C[C@H](Nc1ncnc2nc[nH]c12)c1cc2cccc(Cl)c2c(=O)n1-c1ccccc1 [duvelisib]
Procedure, shortened: as §1

[16] = compound: Cc1cc(Nc2cc(CN3CCOCC3)c3nc(C)c(Cc4ccc(Cl)cc4F)n3n2)n[nH]1 [gandotinib]
Procedure, shortened: as §1

[17] = compound: Cc1cc(Nc2cc(N3CCN(C)CC3)nc(Sc3ccc(NC(=O)C4CC4)cc3)n2)n[nH]1 [tozasertib]
Procedure, shortened: as §1

[18] = compound: Cc1cc(SCc2sc(-c3ccc(C(F)(F)F)cc3)nc2C)ccc1OCC(=O)O
Procedure, shortened: as §1

[19] = compound: Cc1ccc(-n2nc(C(C)(C)C)cc2NC(=O)Nc2ccc(OCCN3CCOCC3)c3ccccc23)cc1 [doramapimod]
Procedure, shortened: as §1

[20] = compound: Cc1ccc(C(=O)N(CCCN)[C@@H](c2nc3cc(Cl)ccc3c(=O)n2Cc2ccccc2)C(C)C)cc1 [ispinesib]
Procedure, shortened: as §1

Measured: log2 fold change

PSMD7 (UniProt P51665)
UniProt P51665, sequence (P51665 whole entry, looked up): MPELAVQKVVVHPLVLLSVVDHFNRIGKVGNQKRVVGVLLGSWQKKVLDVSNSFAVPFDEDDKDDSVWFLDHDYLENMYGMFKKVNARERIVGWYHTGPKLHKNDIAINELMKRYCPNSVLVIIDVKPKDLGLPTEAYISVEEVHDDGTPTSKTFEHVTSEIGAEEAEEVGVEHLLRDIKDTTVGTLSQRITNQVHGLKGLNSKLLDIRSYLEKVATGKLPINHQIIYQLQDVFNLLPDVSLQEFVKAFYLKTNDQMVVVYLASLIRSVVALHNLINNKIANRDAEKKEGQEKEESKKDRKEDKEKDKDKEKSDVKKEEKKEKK
inactive: [1] -0.059 | [2] 0.054 | [3] -0.014 | [4] 0.01 | [5] -0.032 | [6] -0.027 | [7] -0.049 | [8] -0.022 | [9] 0.089 | [10] -0.078 | [11] 0.077 | [12] -0.001 | [13] -0.053 | [14] 0.072 | [15] -0.073 | [16] 0.078 | [17] 0.003 | [18] -0.003 | [19] 0.069 | [20] 0.018

PIKFYVE (UniProt Q9Y2I7)
inactive: [1] 0.03 | [2] -0.036 | [3] -0.074 | [4] -0.096 | [5] 0.016 | [6] -0.037 | [7] -0.308 | [8] -0.044 | [9] -0.098 | [10] -0.047 | [11] -0.016 | [12] -0.068 | [13] 0.096 | [14] 0.073 | [15] 0.005 | [16] -0.062 | [17] -0.005 | [18] 0.091 | [19] 0.023 | [20] -0.061

POLA2 (UniProt Q14181)
UniProt Q14181, sequence (Q14181 whole entry, looked up): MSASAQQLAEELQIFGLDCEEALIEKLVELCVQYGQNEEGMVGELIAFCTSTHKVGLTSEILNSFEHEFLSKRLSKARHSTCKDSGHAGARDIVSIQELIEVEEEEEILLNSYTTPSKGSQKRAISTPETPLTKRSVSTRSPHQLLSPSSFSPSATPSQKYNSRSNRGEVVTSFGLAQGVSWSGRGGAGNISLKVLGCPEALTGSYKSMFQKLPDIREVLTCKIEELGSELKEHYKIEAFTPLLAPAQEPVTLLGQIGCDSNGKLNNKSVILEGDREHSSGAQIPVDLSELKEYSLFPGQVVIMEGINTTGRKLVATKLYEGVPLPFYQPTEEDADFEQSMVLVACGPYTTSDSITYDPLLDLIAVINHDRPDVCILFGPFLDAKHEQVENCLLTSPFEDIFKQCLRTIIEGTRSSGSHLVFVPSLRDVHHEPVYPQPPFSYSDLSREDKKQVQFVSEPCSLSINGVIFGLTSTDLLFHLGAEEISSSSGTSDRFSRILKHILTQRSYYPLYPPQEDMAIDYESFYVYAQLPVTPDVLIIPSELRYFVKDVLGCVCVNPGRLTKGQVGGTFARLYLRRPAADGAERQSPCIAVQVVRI
inactive: [1] 0.086 | [2] -0.001 | [3] 0.015 | [4] -0.02 | [5] 0.005 | [6] 0.046 | [7] 0 | [8] -0.015 | [9] 0.018 | [10] 0.051 | [11] 0.116 | [12] -0.026 | [13] 0.143 | [14] -0.036 | [15] 0.121 | [17] 0.091 | [18] 0.047 | [19] -0.013 | [20] -0.028
active: [16] -0.287

PRKAR2B (UniProt P31323)
UniProt P31323, sequence (P31323 whole entry, looked up): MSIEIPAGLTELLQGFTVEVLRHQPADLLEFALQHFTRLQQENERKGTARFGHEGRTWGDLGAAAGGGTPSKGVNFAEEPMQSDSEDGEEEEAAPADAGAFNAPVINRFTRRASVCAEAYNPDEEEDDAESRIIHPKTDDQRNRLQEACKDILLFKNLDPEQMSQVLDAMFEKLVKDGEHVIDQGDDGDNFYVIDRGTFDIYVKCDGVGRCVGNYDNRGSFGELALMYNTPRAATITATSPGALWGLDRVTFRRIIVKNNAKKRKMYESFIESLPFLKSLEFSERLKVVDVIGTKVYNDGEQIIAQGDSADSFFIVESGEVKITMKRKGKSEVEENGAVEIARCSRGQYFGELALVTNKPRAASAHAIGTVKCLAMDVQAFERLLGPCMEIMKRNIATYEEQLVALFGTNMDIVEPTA
inactive: [1] -0.032 | [2] 0.06 | [3] 0.153 | [4] 0.05 | [5] -0.007 | [7] -0.026 | [8] -0.024 | [9] 0.048 | [10] -0.056 | [11] -0.026 | [12] -0.108 | [13] -0.067 | [14] -0.136 | [15] 0.007 | [16] -0.271 | [17] 0.026 | [18] 0.112 | [19] 0.073 | [20] -0.001
active: [6] -0.63

PGK2 (UniProt P07205)
inactive: [1] 0.016 | [2] -0.003 | [3] -0.029 | [4] 0.001 | [5] 0.08 | [6] 0.14 | [7] 0.068 | [8] 0.001 | [9] -0.093 | [10] 0.041 | [11] 0.016 | [12] 0.029 | [13] 0.075 | [14] -0.002 | [15] 0.062 | [16] 0.078 | [17] -0.033 | [18] -0.093 | [19] -0.109 | [20] 0.024

PSMD2 (UniProt Q13200)
inactive: [1] -0.036 | [2] 0.051 | [3] -0.015 | [4] 0.039 | [5] -0.089 | [6] -0.071 | [7] -0.043 | [8] -0.053 | [9] 0.077 | [10] -0.059 | [11] 0.017 | [12] 0.019 | [13] -0.063 | [14] 0.075 | [15] -0.064 | [16] 0.015 | [17] 0.023 | [18] 0.004 | [19] 0.021 | [20] -0.017

POP1 (UniProt Q99575)
UniProt Q99575, sequence (Q99575 whole entry, looked up): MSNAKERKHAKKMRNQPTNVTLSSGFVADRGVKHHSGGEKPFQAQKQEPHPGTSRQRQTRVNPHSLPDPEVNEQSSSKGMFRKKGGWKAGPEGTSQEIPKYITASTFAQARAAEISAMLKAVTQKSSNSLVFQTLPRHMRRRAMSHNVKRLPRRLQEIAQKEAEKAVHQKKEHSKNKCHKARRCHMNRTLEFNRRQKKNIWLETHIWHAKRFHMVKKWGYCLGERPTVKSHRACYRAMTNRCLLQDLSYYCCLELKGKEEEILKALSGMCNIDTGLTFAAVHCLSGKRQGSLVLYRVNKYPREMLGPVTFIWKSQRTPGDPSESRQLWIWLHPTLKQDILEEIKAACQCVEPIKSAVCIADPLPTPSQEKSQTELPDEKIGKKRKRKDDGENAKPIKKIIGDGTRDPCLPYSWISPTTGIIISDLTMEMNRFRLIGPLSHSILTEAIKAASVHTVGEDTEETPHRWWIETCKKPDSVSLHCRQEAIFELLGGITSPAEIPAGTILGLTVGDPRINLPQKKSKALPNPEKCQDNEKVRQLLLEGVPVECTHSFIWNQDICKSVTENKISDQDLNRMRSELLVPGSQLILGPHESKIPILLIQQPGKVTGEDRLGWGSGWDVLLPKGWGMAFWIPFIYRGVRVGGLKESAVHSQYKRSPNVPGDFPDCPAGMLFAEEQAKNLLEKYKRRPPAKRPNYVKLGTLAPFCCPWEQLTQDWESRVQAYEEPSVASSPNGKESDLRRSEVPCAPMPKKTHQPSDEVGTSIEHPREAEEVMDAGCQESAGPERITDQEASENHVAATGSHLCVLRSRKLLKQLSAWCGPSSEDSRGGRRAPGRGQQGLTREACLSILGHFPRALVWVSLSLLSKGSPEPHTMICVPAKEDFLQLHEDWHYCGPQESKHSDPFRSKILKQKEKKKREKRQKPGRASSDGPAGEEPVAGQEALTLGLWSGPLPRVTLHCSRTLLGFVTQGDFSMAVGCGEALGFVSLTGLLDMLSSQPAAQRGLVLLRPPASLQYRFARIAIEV
inactive: [1] 0.025 | [2] -0.023 | [3] 0.033 | [4] -0.009 | [5] -0.054 | [6] -0.109 | [7] 0.012 | [8] 0.021 | [9] 0.084 | [10] -0.01 | [11] -0.034 | [12] 0.02 | [13] -0.023 | [14] -0.05 | [15] -0.005 | [16] 0.012 | [17] 0.009 | [18] -0.041 | [19] 0.016 | [20] 0.039

PRKAB2 (UniProt O43741)
inactive: [1] 0.038 | [2] -0.167 | [3] 0.109 | [4] 0.14 | [5] 0.053 | [6] -0.074 | [7] 0.004 | [8] 0.057 | [9] 0.131 | [10] 0.111 | [11] -0.08 | [12] -0.245 | [13] 0.021 | [14] -0.231 | [15] -0.154 | [17] 0.044 | [18] 0.051 | [19] -0.041 | [20] 0.143
active: [16] -0.484

PBK (UniProt Q96KB5)
inactive: [1] -0.01 | [2] 0.056 | [3] 0.112 | [4] 0.027 | [5] -0.032 | [6] 0.014 | [7] 0.084 | [8] -0.169 | [9] -0.001 | [10] 0.086 | [11] 0.048 | [12] -0.046 | [13] 0.051 | [14] 0.134 | [15] 0.006 | [16] -0.136 | [17] 0.109 | [18] 0.157 | [19] 0.015 | [20] -0.066

PSMD12 (UniProt O00232)
UniProt O00232, sequence (O00232 whole entry, looked up): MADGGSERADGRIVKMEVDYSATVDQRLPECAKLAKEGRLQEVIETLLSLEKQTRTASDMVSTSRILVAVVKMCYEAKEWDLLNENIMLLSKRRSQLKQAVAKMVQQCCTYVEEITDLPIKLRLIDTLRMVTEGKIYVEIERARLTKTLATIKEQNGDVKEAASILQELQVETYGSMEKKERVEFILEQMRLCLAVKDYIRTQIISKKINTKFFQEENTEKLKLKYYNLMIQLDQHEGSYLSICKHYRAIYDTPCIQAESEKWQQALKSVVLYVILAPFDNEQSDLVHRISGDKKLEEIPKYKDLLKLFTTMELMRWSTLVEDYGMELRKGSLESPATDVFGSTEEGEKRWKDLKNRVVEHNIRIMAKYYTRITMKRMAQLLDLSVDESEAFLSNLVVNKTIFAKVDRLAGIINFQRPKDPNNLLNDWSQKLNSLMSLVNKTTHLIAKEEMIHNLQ
inactive: [1] -0.015 | [2] 0.047 | [3] 0.013 | [4] -0.025 | [5] -0.096 | [6] -0.07 | [7] -0.018 | [8] -0.067 | [9] 0.096 | [10] -0.059 | [11] 0.053 | [12] 0.009 | [13] -0.03 | [14] 0.073 | [15] -0.053 | [16] 0.029 | [17] 0.068 | [18] 0.057 | [19] 0.019 | [20] 0.003

PEX16 isoform 2 (UniProt Q9Y5Y5)
UniProt Q9Y5Y5, sequence (Q9Y5Y5 whole entry, looked up): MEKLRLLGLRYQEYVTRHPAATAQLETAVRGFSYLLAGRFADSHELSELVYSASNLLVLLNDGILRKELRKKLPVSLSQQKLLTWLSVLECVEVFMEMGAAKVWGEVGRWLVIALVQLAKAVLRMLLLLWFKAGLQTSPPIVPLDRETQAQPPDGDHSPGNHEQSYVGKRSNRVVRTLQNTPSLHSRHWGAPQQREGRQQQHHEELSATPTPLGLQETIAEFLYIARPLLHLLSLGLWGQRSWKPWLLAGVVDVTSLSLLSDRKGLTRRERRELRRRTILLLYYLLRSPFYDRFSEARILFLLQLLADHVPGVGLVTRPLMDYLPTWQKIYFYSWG
inactive: [1] 0.146 | [2] -0.152 | [3] 0.016 | [4] -0.076 | [5] -0.011 | [6] -0.227 | [7] -0.021 | [8] 0.193 | [9] 0.05 | [10] -0.089 | [11] -0.001 | [12] -0.142 | [13] 0.052 | [14] -0.072 | [15] 0.096 | [16] -0.104 | [17] 0.018 | [18] 0.057 | [19] 0.106 | [20] -0.23

PIP4P2 (UniProt Q8N4L2)
UniProt Q8N4L2, sequence (Q8N4L2 whole entry, looked up): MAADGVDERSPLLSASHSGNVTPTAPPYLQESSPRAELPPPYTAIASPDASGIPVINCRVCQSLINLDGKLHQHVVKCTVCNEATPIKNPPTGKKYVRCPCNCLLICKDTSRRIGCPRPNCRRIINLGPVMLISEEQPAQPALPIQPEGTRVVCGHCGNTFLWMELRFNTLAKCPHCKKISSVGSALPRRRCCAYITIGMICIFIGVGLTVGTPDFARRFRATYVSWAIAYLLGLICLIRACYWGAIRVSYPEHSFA
inactive: [1] 0.053 | [3] 0.027 | [4] 0.14 | [5] 0.022 | [6] 0.007 | [7] 0.009 | [8] -0.016 | [9] 0.03 | [10] 0.061 | [11] -0.057 | [13] 0.013 | [14] -0.058 | [15] 0.068 | [16] 0.017 | [17] -0.041 | [18] 0.013 | [19] -0.032
active: [2] -0.383 | [12] -0.3 | [20] -0.569

PGGT1B (UniProt P53609)
inactive: [1] -0.112 | [2] 0.047 | [3] -0.006 | [4] -0.025 | [5] -0.03 | [6] -0.031 | [7] -0.013 | [8] 0.058 | [9] -0.019 | [10] 0.037 | [11] 0.093 | [12] 0.04 | [13] 0.002 | [14] -0.05 | [15] 0.046 | [16] -0.011 | [17] 0.006 | [18] -0.143 | [19] -0.028 | [20] 0.043

PELP1 (UniProt Q8IZL8)
UniProt Q8IZL8, sequence (Q8IZL8 whole entry, looked up): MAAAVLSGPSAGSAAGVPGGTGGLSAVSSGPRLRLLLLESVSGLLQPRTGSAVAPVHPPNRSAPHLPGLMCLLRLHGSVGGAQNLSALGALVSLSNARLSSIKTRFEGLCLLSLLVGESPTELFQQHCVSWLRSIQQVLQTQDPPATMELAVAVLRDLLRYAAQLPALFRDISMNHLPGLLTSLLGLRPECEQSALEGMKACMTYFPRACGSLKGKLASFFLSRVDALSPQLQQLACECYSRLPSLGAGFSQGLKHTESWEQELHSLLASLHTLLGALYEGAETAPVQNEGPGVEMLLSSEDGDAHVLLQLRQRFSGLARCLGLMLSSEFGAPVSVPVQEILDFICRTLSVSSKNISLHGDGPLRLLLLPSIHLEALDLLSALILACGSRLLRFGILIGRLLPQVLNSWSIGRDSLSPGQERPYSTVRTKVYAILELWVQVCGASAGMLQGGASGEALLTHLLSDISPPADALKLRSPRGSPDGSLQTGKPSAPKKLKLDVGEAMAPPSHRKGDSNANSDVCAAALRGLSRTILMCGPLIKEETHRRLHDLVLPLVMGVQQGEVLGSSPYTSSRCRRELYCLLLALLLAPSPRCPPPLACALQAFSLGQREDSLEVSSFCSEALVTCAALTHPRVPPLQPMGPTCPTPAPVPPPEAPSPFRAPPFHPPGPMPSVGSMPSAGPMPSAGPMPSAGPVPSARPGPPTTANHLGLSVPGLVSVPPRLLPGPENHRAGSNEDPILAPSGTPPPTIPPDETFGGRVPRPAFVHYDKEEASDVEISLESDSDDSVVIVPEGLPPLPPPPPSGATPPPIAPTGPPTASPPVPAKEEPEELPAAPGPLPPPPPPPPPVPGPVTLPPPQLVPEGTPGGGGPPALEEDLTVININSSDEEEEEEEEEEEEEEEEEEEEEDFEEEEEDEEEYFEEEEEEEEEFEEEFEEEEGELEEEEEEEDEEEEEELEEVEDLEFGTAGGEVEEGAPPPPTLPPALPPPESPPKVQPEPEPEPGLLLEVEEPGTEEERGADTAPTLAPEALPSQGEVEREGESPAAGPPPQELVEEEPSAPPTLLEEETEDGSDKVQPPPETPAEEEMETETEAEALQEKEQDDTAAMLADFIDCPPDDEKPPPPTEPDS
inactive: [1] -0.096 | [2] -0.022 | [3] 0.012 | [4] 0.012 | [5] -0.045 | [6] -0.033 | [7] -0.002 | [8] 0.042 | [9] 0.031 | [10] -0.074 | [11] -0.006 | [12] -0.012 | [13] -0.107 | [14] -0.024 | [15] -0.055 | [16] -0.282 | [17] -0.012 | [18] 0.111 | [19] 0.019 | [20] 0.004

PI4K2A (UniProt Q9BTU6)
UniProt Q9BTU6, sequence (Q9BTU6 whole entry, looked up): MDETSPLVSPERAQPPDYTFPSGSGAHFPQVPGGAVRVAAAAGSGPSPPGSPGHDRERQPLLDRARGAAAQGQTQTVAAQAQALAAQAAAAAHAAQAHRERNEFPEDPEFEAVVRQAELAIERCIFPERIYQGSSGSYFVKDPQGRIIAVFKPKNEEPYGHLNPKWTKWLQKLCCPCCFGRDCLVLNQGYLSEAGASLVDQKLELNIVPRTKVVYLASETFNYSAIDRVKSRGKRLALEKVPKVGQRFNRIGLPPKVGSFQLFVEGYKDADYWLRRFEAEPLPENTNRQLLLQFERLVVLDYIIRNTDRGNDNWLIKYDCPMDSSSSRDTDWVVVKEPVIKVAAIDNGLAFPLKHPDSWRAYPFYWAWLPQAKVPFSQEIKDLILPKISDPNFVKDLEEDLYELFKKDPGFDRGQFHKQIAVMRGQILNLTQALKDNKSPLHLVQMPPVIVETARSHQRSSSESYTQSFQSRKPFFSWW
active: [20] -0.244
inactive: [1] 0.012 | [2] -0.066 | [3] -0.037 | [4] -0.044 | [5] -0.006 | [6] -0.015 | [7] -0.027 | [8] 0.005 | [9] 0 | [10] 0.049 | [11] 0.031 | [12] -0.185 | [13] 0.032 | [14] 0 | [15] 0.043 | [16] -0.004 | [17] -0.009 | [18] 0.001 | [19] 0.015

PECAM1 (UniProt P16284)
inactive: [1] 0.018 | [2] 0.114 | [3] -0.002 | [4] -0.029 | [5] -0.053 | [6] 0.025 | [7] 0.02 | [8] 0.063 | [9] -0.021 | [10] 0.12 | [11] 0.086 | [12] 0.145 | [13] 0.157 | [14] 0.034 | [15] 0.08 | [16] -0.001 | [17] -0.105 | [18] -0.03 | [19] -0.025 | [20] 0.099

Source: the supplement of paper PMC10849652
